Assay outcomes deposited in PubChem by National Center for Advancing Translational Sciences (NCATS).
ELG1 repair inh – ELG1-dependent DNA repair inhibition. HEK293T ELG1-luciferase reporter, luminescence, 16 h; DNA damage induced by 5-fluorouridine. Potency, µM (highest dose often 46.1 µM), inactives show top-dose activity change, negative = inhibition, usual class: inhibitors. 2.3% of 330,000 active. AID 504467; note: % is set by controls: 0 for no effect and ±100 for the full control effect; nearly all actives have a fitted effect of over 55% in size
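In this reporter screen, reduction of luminescence relative to DMSO vehicle indicated activity. Compounds and 5-fluorouridine were added together to 2,000 cells per well, incubated for 16 hr at 37 °C, then developed with ONE-Glo.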
Rab9 prom act – activates the Rab9 promoter | 2.8% of 320,000 active | Potency, µM (highest dose often 9.22 µM), without a hit: top-dose activation, negative = inhibition, hits mostly activators | AID 485297 | Huh7 Rab9 promoter-luciferase reporter, luminescence, 24 h; note: % of control where 0% means no effect; nearly all actives have a fitted effect of over 60% in size
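Measured in stably transfected Huh7 cells bearing a Rab9 promoter–luciferase construct: 24 h compound treatment at 37 °C, followed by luminescence detection.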
SMN2 splice up – SMN2 splice variant enhancement. AID 1458. Potency, µM (doses to about 46.1 µM), without a hit: top-dose activity change, positive = activation, most hits filed as activators. 2.8% of 210,000 active. HEK293 SMN2-luciferase splicing reporter, luminescence, 30-36 h; note: % of control where 0% means no effect; nearly all actives have a fitted effect of over 55% in size
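qHTS luciferase splicing reporter: luminescence rises when SMN2 exon 7 is included in transfected HEK293 cells. Compound exposure lasted 30-36 h at 37C, with 4.5 mM final sodium butyrate as control, followed by a ONE-Glo read.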
FLuc modulator – inhibits or activates purified firefly luciferase, miR-21 counter-screen. P08659. purified FLuc, Km substrates, luminescence inhibition. Potency, µM (titrated, usually from 57.5 µM), inactives show at the highest dose activity change, negative = inhibition, most hits filed as inhibitors. 6.9% of 360,000 active;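 note: plate controls were vehicle for no effect and reference inhibitor for full effect; nearly all actives have a fitted effect of over 55% in size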
Target sequence (P08659 whole entry, looked up): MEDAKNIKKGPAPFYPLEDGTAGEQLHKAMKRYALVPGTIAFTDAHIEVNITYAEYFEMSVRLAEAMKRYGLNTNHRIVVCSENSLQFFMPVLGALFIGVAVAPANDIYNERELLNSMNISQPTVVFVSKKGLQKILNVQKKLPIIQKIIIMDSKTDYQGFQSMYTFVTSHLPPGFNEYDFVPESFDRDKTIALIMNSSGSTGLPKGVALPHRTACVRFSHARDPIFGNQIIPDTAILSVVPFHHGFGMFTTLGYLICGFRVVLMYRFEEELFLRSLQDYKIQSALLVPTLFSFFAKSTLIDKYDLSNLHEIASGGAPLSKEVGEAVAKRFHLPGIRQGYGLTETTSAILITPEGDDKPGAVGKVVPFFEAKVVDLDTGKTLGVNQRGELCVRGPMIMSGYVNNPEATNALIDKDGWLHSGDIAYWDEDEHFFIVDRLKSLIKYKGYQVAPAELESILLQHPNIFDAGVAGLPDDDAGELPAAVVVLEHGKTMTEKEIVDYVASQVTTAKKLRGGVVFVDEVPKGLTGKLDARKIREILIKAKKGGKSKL
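Biochemical qHTS of compounds, final roughly 60 µM downward over six points, against 10 nM purified firefly luciferase using Km concentrations of substrates (10 uM D-luciferin, 10 uM ATP) in Tris acetate pH 7.5 buffer; luminescence output.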
ELG1 genotoxic – genotoxicity induction in ELG1-luciferase HEK293T cells; Potency, µM (top dose mostly 46 µM), without a hit: top-dose activity change, positive = activation, most hits filed as activators; HEK293T ELG1-luciferase reporter, luminescence, 16 h; 1.3% of 330,000 active; AID 504466; note: % of control where 0% means no effect; nearly all actives have a fitted effect of over 60% in size
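16 hr compound incubation (37 °C, 5% CO2) of HEK293T cells carrying luciferase-tagged ELG1; luciferase then measured by ONE-Glo luminescence after 30 min at RT.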
NPC1 promoter act – activates the NPC1 promoter; Potency, µM (highest dose often 9.22 µM), for the others: at the top dose activation, most hits filed as activators; 2.4% of 320,000 active; Huh7 NPC1 promoter luciferase reporter, 24 h; note: % of control where 0% means no effect; nearly all actives have a fitted effect of over 60% in size
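Huh7 reporter cells (NPC1 promoter driving luciferase) are dosed with compound for 24 h at 37 °C, 5% CO2; luciferase detection reagent is then added and luminescence measured after 10 min at ambient temperature.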
* = called active by the depositor; [ ] = remark or other dose. Shown are actives, neighbours in structure and some others; about 9.2% of the full set was active somewhere. Calls come from the whole dose curve; as a rule, active = well fitted curve in the direction sought with a large enough effect; inconclusive = small, poorly fitted or top-dose-only effect, or another doubt; inactive = no such curve, though single readings can be large; an effect the other way counts as inactive or inconclusive. Potency is the fitted concentration of half-maximal effect.

What do the screens show for `Cc1ccc2nc(NC(=O)c3ccc(-c4nc5ccccc5s4)s3)sc2c1`?
ELG1 repair inh: inconclusive; Rab9 prom act: -4%; SMN2 splice up: 15%; FLuc modulator: 13µM*; ELG1 genotoxic: 16µM*; NPC1 promoter act: -2%

Results for COc1cc(OC)cc(-c2nc3ccccc3c(=O)o2)c1 ?
ELG1 repair inh: 1%; Rab9 prom act: -6%; SMN2 splice up: -13%; FLuc modulator: inconclusive; ELG1 genotoxic: -5%; NPC1 promoter act: -3%

What do the screens show for `CCCCOc1ncnc2c1[nH]c1ccccc12`?
ELG1 repair inh: inconclusive; Rab9 prom act: -13%; SMN2 splice up: -77%; FLuc modulator: 11µM*; ELG1 genotoxic: 0%; NPC1 promoter act: -5%

Results for Cc1c(Cc2ccccc2)c(=O)oc2cc(OCC(=O)N3CCC(C(=O)O)CC3)ccc12 ?
ELG1 repair inh: inconclusive; Rab9 prom act: -6%; FLuc modulator: 21µM*; ELG1 genotoxic: 4%; NPC1 promoter act: 0%

Results for Oc1csc(Cc2nc(-c3ccc(Br)cc3)cs2)n1 ?
ELG1 repair inh: inconclusive; Rab9 prom act: 3.5µM*; SMN2 splice up: inconclusive; FLuc modulator: inconclusive; ELG1 genotoxic: inconclusive; NPC1 promoter act: 3.2µM*

Results for C=CCN1C(=O)N(c2ccc(F)cc2)C(=O)C1CC(=O)Nc1ccc(Cl)cc1 (stereo not given) ?
ELG1 repair inh: 1%; Rab9 prom act: 0%; FLuc modulator: 3%; ELG1 genotoxic: -6%; NPC1 promoter act: 0%

What do the screens show for `Cc1cc(SCC(=O)c2ccccc2)nc(=O)[nH]1`?
ELG1 repair inh: inconclusive; Rab9 prom act: 4µM*; FLuc modulator: 15µM*; ELG1 genotoxic: 12%[9.26 µM]; NPC1 promoter act: 2.5µM*

Results for Cc1cc2c(cc1S(=O)(=O)NCCc1ccc(Cl)cc1)OCC(=O)N2 ?
ELG1 repair inh: -22%; Rab9 prom act: 0%; FLuc modulator: -1%; ELG1 genotoxic: -2%; NPC1 promoter act: -2%

What do the screens show for `Cc1cc(-c2nc3ccccc3s2)ccc1NC(=O)c1cc(Cl)ccc1Cl`?
SMN2 splice up: inconclusive; FLuc modulator: 2%

How did O=C(NC1CC(=O)N(c2ccccc2)C1)c1ccc(S(=O)(=O)N2CCCCC2)cc1 (stereo not given) do in these assays?
FLuc modulator: -9%

Results for CCN1CCN(c2csc3ccc(Cl)cc3c2=O)CC1 ?
FLuc modulator: 15µM*

How did O=C(Cc1ccsc1)NCC(=O)Nc1ccc(F)c(F)c1 do in these assays?
ELG1 repair inh: 16%; Rab9 prom act: -1%; FLuc modulator: 4%; ELG1 genotoxic: 5%; NPC1 promoter act: 1%

What do the screens show for `CCOC(=O)c1c(N)sc(C(=O)Nc2ccccc2)c1C`?
ELG1 repair inh: inconclusive; Rab9 prom act: 0.32µM*; FLuc modulator: 1.2µM*; ELG1 genotoxic: inconclusive; NPC1 promoter act: 0.45µM*

How did C=CCN(C(=O)CNC(=O)c1cccs1)C(C(=O)NC(C)(C)C)c1ccccc1 (stereo not given) do in these assays?
ELG1 repair inh: 7%; Rab9 prom act: 2%; SMN2 splice up: 10%; FLuc modulator: -2%; ELG1 genotoxic: -1%; NPC1 promoter act: -1%

How did COC(=O)C1=NN(C(=O)c2ccccc2)C(C)(O)C1 (stereo not given) do in these assays?
ELG1 repair inh: inconclusive; Rab9 prom act: -1%; SMN2 splice up: -8%; FLuc modulator: 4%; ELG1 genotoxic: 1%; NPC1 promoter act: -2%

Results for COc1ccc(OC)c(Nc2ncnc3c2nc2n3CCCC2)c1 ?
FLuc modulator: 3%

What do the screens show for `Cn1c(CCC(=O)Nc2ccc(F)cc2)nc2cc(S(=O)(=O)N3CCOCC3)ccc21`?
ELG1 repair inh: 2%; Rab9 prom act: -6%; FLuc modulator: 3%; ELG1 genotoxic: -10%; NPC1 promoter act: -1%

How did O=C(Nc1nnc(-c2ccc(F)cc2)o1)c1ccco1 do in these assays?
ELG1 repair inh: 16%; Rab9 prom act: 0%; FLuc modulator: 17µM*; ELG1 genotoxic: 4%; NPC1 promoter act: 9%

How did CCCCS(=O)(=O)N1CCc2nc(-c3ccccc3)c3c(c2C1)CO[C@@H](C)C3 do in these assays?
SMN2 splice up: -3%[9.22 µM]

What do the screens show for `COc1ccccc1CN1CC[C@@]2(CCCN(C(=O)c3cccc(F)c3)C2)C1`?
SMN2 splice up: -4%

How did O=C(Nc1ccc2nc(C3CC3)n(Cc3ccccc3)c(=O)c2c1)C1CC1 do in these assays?
ELG1 repair inh: inconclusive; Rab9 prom act: 2.5µM*; FLuc modulator: -9%; ELG1 genotoxic: inconclusive; NPC1 promoter act: 2.8µM*

What do the screens show for `COc1ccc(NC(=O)C2CCCN(c3nnc(C)c4c(C)n(-c5ccccc5)nc34)C2)cc1Cl` (stereo not given)?
FLuc modulator: -12%

Results for Cc1ccc(C2CCN(C(=O)Nc3ccccc3)C2)cc1 (stereo not given) ?
ELG1 repair inh: inconclusive; Rab9 prom act: 4µM*; SMN2 splice up: inconclusive; FLuc modulator: 12µM*; ELG1 genotoxic: inconclusive; NPC1 promoter act: 4.5µM*

How did CCN1CCN(C(=O)c2ccc(-c3nc4ccccc4s3)s2)CC1 do in these assays?
ELG1 repair inh: inconclusive; Rab9 prom act: 2.2µM*; SMN2 splice up: 11µM*; FLuc modulator: inconclusive; ELG1 genotoxic: 14%; NPC1 promoter act: inconclusive

How did CCCN1C(=O)/C(=C/c2ccc(N3CCOCC3)cc2)NC1=S do in these assays?
ELG1 repair inh: -22%; Rab9 prom act: 1%; SMN2 splice up: -31%; FLuc modulator: inconclusive; ELG1 genotoxic: -4%; NPC1 promoter act: 0%

Results for O=C(CSc1nc2sc3c(c2c(=O)n1-c1ccccc1)CCCC3)N/N=C/c1ccccc1C(=O)O ?
ELG1 repair inh: 2%; Rab9 prom act: 0%; FLuc modulator: -18%; ELG1 genotoxic: 4%; NPC1 promoter act: -1%

How did Nc1ccc2c(c1)COC2=O do in these assays?
ELG1 repair inh: inconclusive; Rab9 prom act: 21%; SMN2 splice up: 18%; FLuc modulator: 17µM*; ELG1 genotoxic: 11%; NPC1 promoter act: 10%

What do the screens show for `O=C1NC[C@H](c2ccccc2)OC(=O)[C@H](Cc2ccc(F)cc2)CC/C=C/C[C@@H]1CC(=O)N(CCO)Cc1ccccc1`?
ELG1 repair inh: 12µM*; ELG1 genotoxic: -12%
